As a reminder, the AC50 is the concentration at which the activity in the assay is half-maximal.

Experimental findings from PubChem BioAssay (EPA / NIEHS) are described below.

Structures are written as SMILES. Several values for one entry are separate records, joined by “and”; a condition that tells them apart may be missing. Equal entries are not always repeated. Results filed as inconclusive are left out. Activity calls are given as the source filed them. How the source made its calls, unless noted: active means hit-call score of the fitted dose curve at least 0.9, where 1 is the maximum; inactive means score below 0.9.

A short description of experiment [1]: ACEA_ER_80hr: ACEA Biosciences xCELLigence Real-Time Cell Analysis on Estrogen Receptor Agonism for Proliferation (AID 2282667; active means hit-call score of the fitted dose curve at least 0.9, where 1 is the maximum). The note with it: T47D proliferation, impedance (xCELLigence), 80 h. The method in brief: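 Real-time electrical impedance tracked growth of the human breast line T47D, with the 80 h post-dosing value used. Dosing spanned eight 1:4 steps down from a 100 uM final top concentration, run in duplicate.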

The nature of experiment [2]: APR_HepG2_CellCycleArrest_24hr: Apredica 24-hour HepG2 Assay for Cell Cycle Arrest (AID 2282905).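 Further: cell cycle arrest scored as ratio of 2N to 4N nuclear DNA content.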 As to conditions: imaging, actives raise or lower the signal. A digest of the protocol:
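Cell cycle arrest is scored from nuclear DNA content measured by high-content imaging of Hoechst 33342-stained HepG2 cells following 24-hour treatment at ten concentrations up to 200 uM, with DMSO as baseline.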

Experiment [3] is described as follows: APR_HepG2_NuclearSize_24hr: Apredica 24-hour HepG2 Assay for Nuclear Size (AID 2282907). As to conditions: high-content imaging, actives raise or lower the signal. A digest of the protocol:
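Compounds in DMSO (final 0.5%) were added to human HepG2 hepatoma cells at ten concentrations up to 200 uM for 24 hr. Fixed nuclei were stained with Hoechst 33342, and nuclear diameter was quantified from automated images.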

A short description of experiment [4]: APR_HepG2_CellLoss_24hr: Apredica 24-hour HepG2 Assay for Cell Loss (AID 2282908).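 On AC50: fit in both directions so a hit may be cell loss or gain.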 The note with it: high-content imaging. A digest of the protocol:
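Cell number is quantified by fluorescence imaging of Hoechst 33342-stained nuclei following dosing at 0.39–200 uM in 0.5% DMSO. Curves are fitted in both directions from the DMSO baseline.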

The nature of experiment [5]: APR_HepG2_MicrotubuleCSK_24hr: Apredica 24-hour HepG2 Assay for Microtubule CSK Stabilty (AID 2282909). The note with it: HepG2 microtubule cytoskeleton imaging, actives raise or lower the signal. A digest of the protocol: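 Steps: dose HepG2 for 24 h (0.39–200 uM, 0.5% DMSO); fix 30 min in 3.7% formaldehyde at room temperature; permeabilize; stain alpha-tubulin 60 min; image microtubule cytoskeleton at 20x. Signal change fitted in both directions relative to DMSO.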

Experiment [6] in a line: APR_HepG2_MitoticArrest_24hr: Apredica 24-hour HepG2 Assay for Mitotic Arrest (AID 2282910). The note with it: high-content imaging, actives raise or lower the signal. A digest of the protocol:
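Compounds are dosed onto HepG2 cells across ten concentrations up to 200 uM for 24 hr. Cells are then fixed in 3.7% formaldehyde, permeabilised, and labelled for phospho-histone H3 and nuclei; images are scored by cell cycle analysis and fitted bidirectionally relative to DMSO.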

Experiment [7] can be described thus: APR_HepG2_MitoMembPot_24hr: Apredica 24-hour HepG2 Assay for Mitochondrial Membrane Potential (AID 2282911). As to conditions: imaging, actives raise or lower the signal. The method in brief:
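Cells are dosed for 24 hr across 0.39 to 200 uM with solvent held at 0.5% DMSO. They are then stained with 250 nM MitoTracker Red CMXRos for 30 min, fixed in 3.7% formaldehyde and imaged.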

A short description of experiment [8]: APR_HepG2_MitoMass_24hr: Apredica 24-hour HepG2 Assay for Mitochondrial Mass (AID 2282912). The note with it: high-content imaging, actives raise or lower the signal. A digest of the protocol: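 The liver line HepG2 was dosed in duplicate across a 0.39–200 uM series, with final DMSO held at 0.5% v/v, and harvested at 24 hr. High-content imaging measured mitochondrial dye staining.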

Experiment [9] in a line: APR_HepG2_p53Act_24hr: Apredica 24-hour HepG2 Assay for p53 Activation (AID 2282913).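 Further: p53 protein immunofluorescence averaged per cell in HepG2 with Hoechst nuclei.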 As to conditions: high-content imaging, actives raise or lower the signal. The method in brief: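 Human HepG2 liver cells; 24 hr cpd treatment, 0.39–200 uM, 0.5% DMSO final. Fixed in 3.7% formaldehyde, permeabilized with 0.5% Triton X-100, stained with anti-p53/Cy5 plus Hoechst 33342. Six images per well at 20x; gain or loss vs DMSO.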

Experiment [10] in a line: APR_HepG2_CellCycleArrest_72hr: Apredica 72-hour HepG2 Assay for Cell Cycle Arrest (AID 2282914). As to conditions: high-content imaging, actives raise or lower the signal. The method in brief: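 Read-out is Hoechst-stained nuclear DNA content measured by automated fluorescence imaging (20x, six images per well), fitted in both directions relative to DMSO. Human HepG2 liver cells received 0.39–200 uM compound for 72 hr at 0.5% v/v DMSO.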

A short description of experiment [11]: APR_HepG2_CellLoss_72hr: Apredica 72-hour HepG2 Assay for Cell Loss (AID 2282915). The note with it: high-content imaging. The method in brief:
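Cell number comes from Hoechst 33342-labelled nuclei, imaged at 20x after 3.7% formaldehyde fixation. Dosing was 0.39–200 uM, ten concentrations in duplicate, 0.5% DMSO final, for 72 h. Bidirectional fit relative to DMSO baseline.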

A short description of experiment [12]: APR_HepG2_P-H2AX_72hr: Apredica 72-hour HepG2 Assay for H2AX Phosphorylation (AID 2282916).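 Further: phospho-histone H2A.x immunostain intensity per cell marking DNA damage.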 As to conditions: imaging, actives raise or lower the signal. A digest of the protocol: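 Following 72 hr treatment with 0.39–200 uM compound, HepG2 cells were formaldehyde-fixed, permeabilized and stained for phospho-H2A.x; signal was measured by high-content imaging and fitted bidirectionally against DMSO controls.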

Experiment [13] is described as follows: APR_HepG2_MitoMembPot_72hr: Apredica 72-hour HepG2 Assay for Mitochondrial Membrane Potential (AID 2282917). As to conditions: imaging, actives raise or lower the signal. The method in brief:
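Membrane potential read by MitoTracker Red CMXRos (250 nM, 30 min, pre-fixation) fluorescence imaging of HepG2 after 72 hr exposure. Ten concentrations, 0.39–200 uM, duplicate wells, 0.5% DMSO; fitted in both directions against DMSO baseline.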

Experiment [14] in a line: APR_HepG2_MitoticArrest_72hr: Apredica 72-hour HepG2 Assay for Mitotic Arrest (AID 2282918). As to conditions: high-content imaging, actives raise or lower the signal. The method in brief:
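Read-out is phospho-histone H3 immunofluorescence with Hoechst nuclear segmentation, imaged at 20x. Human HepG2 liver cells received ten concentrations (0.39–200 uM, final DMSO 0.5% v/v) for 72 hr before fixation. Gain or loss of signal was fitted relative to DMSO.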

A short description of experiment [15]: APR_HepG2_MicrotubuleCSK_72hr: Apredica 72-hour HepG2 Assay for Microtubule CSK Stabilty (AID 2282919). As to conditions: HepG2 microtubule cytoskeleton, high-content imaging, actives raise or lower the signal. The method in brief: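 Read-out is tubulin fluorescence intensity from high-content imaging of HepG2 cells, with nuclei identified by Hoechst 33342. Treatment lasts 72 h at 0.39–200 uM, and curves are fitted bidirectionally against the DMSO negative control.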

Experiment [16] is described as follows: APR_HepG2_P-H2AX_24hr: Apredica 24-hour HepG2 Assay for H2AX Phosphorylation (AID 2282920). The note with it: high-content imaging, actives raise or lower the signal. The method in brief: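 HepG2, 24 hr, cpd 0.39–200 uM (10 conc, duplicate), DMSO 0.5% v/v final. Fix 3.7% formaldehyde, Triton X-100 permeabilize, anti-phospho-H2A.x 1:200 + Hoechst 2 ug/mL. Imaged, bidirectional fit vs DMSO.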

Experiment [17] in a line: APR_HepG2_StressKinase_72hr: Apredica 72-hour HepG2 Assay for Stress Kinase (AID 2282921). As to conditions: HepG2 stress kinase (phospho-c-Jun) imaging, actives raise or lower the signal. The method in brief: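 Fluorescence intensity of Cy3-tagged anti-phospho-c-Jun antibody, quantified per cell from Hoechst-defined nuclei across six images per well, served as the read-out following 72 h exposure (0.39–200 uM, 0.5% v/v DMSO).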

Experiment [18] can be described thus: APR_HepG2_StressKinase_24hr: Apredica 24-hour HepG2 Assay for Stress Kinase (AID 2282922). As to conditions: HepG2 stress kinase (phospho-c-Jun) imaging, actives raise or lower the signal. The method in brief:
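HepG2, 24 hr dosing, 0.39–200 uM in duplicate, 0.5% DMSO; formaldehyde fix (3.7%), 0.5% Triton X-100; anti-phospho-c-Jun + Cy3 secondary, Hoechst counterstain; ArrayScan imaging; bidirectional curve fit vs DMSO baseline.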

A short description of experiment [19]: APR_HepG2_p53Act_72hr: Apredica 72-hour HepG2 Assay for p53 Activation (AID 2282923).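 Further: average cellular p53 protein immunofluorescence intensity in HepG2 cells.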 The note with it: high-content imaging, actives raise or lower the signal. The method in brief:
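HepG2 monolayers receive test compounds in duplicate at ten concentrations (0.39 through 200 uM) for 72 hr. They are then formaldehyde-fixed, antibody-labelled for p53, Hoechst-stained and imaged, with activity fitted bidirectionally versus DMSO.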

The nature of experiment [20]: APR_HepG2_MitoMass_72hr: Apredica 72-hour HepG2 Assay for Mitochondrial Mass (AID 2282924).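 Further: MitoTracker Red CMXRos stain intensity per cell imaged as mitochondrial mass.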 The note with it: high-content imaging, actives raise or lower the signal. A digest of the protocol: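 HepG2, 72 hr cmpd, 10 conc 0.39–200 uM in dup, DMSO 0.5% v/v. MitoTracker Red CMXRos 250 nM 30 min pre-fix; formaldehyde 3.7% fix 30 min RT. HCS imaging, gain/loss fit vs DMSO.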

In the case of `CCCCCCCCCCCCc1ccccc1S(=O)(=O)O`, the compound was classed as inactive in experiment [1], in experiment [2], in experiment [3], in [5], in experiment [7] and in experiment [8]. Further, the outcome in experiment [10], in [13], in [15] and in [18] was inactive. Besides, the AC50 in experiment [4] was 116 µM (active); in experiment [6], 106 µM (active); in [9] it was 120 µM (active); in [11], 149 µM (active); in experiment [12], 111 µM (active); in experiment [14] it was 107 µM (active). Moreover, the AC50 is 119 µM (active) in [16], 112 µM (active) in [17], 106 µM (active) in [19] and 120 µM (active) in experiment [20].

As for `Cc1ccc(S(=O)(=O)O)c(C)c1`, the outcome in experiment [1] was inactive.

Take `NC(=O)N(O)[C@@H]1C=C[C@H](Oc2cccc(Oc3ccc(F)cc3)c2)C1`: the compound was classed as inactive in experiment [1], in experiment [2], in [3], in [6], in [8] and in experiment [10]. Also, the compound was classed as inactive in experiment [12], in experiment [13], in [15], in experiment [17], in experiment [18] and in experiment [19]. For the same compound, in experiment [20], the call was inactive. Besides, the AC50 is 107 µM (active) in experiment [4]; 93 µM (active) in [5]; 32.9 µM (active) in experiment [7]; 105 µM (active) in experiment [9]; 94.7 µM (active) in experiment [11]; 85.4 µM (active) in [14]. In addition, the AC50 in [16] is 103 µM (active).

In the case of `CCc1nn(C2CCCCC2)c2cc(C3(C#N)CCC(C(=O)O)CC3)ccc12` (configuration not stated), the call in [1], in experiment [2], in experiment [3], in [4], in experiment [5] and in experiment [6] was inactive. The outcome in experiment [7], in [8], in experiment [9], in experiment [10], in experiment [13] and in experiment [15] was inactive. Moreover, the compound was classed as inactive in experiment [16], in experiment [17], in experiment [18] and in experiment [20]. Also, the AC50 is 33.3 µM (active) in experiment [11], 84 µM (active) in experiment [12], 80.7 µM (active) in [14] and 97.7 µM (active) in experiment [19].

`CCOC(=O)CC(O)(CC(=O)OCC)C(=O)OCC`: the AC50 in [1] was 750 nM (active). Further, the result in [2], in experiment [3], in experiment [4], in experiment [5], in experiment [6] and in experiment [7] was inactive. The result in [8], in experiment [9], in experiment [10], in experiment [11], in experiment [12] and in experiment [13] was inactive. Further, the compound was classed as inactive in [14], in experiment [15], in experiment [16], in [17], in experiment [18] and in experiment [19]. In experiment [20], the call was inactive.

Turning to `FC(F)(I)C(F)(F)C(F)(F)C(F)(F)C(F)(F)C(F)(F)I`, the AC50 in [1] is 6.86 nM (active) and 252 nM (active).

On to `CC(C)CCCCCCOC(=O)CCCCC(=O)OCCCCCCC(C)C`, for which the call in experiment [1], in [2], in [3], in [4], in experiment [5] and in [6] was inactive. The outcome in experiment [7], in experiment [8], in experiment [9], in [10], in [11] and in [12] was inactive. The outcome in [13], in experiment [14], in experiment [15], in [16], in [17] and in experiment [18] was inactive. For the same compound, the compound was classed as inactive in experiment [19] and in experiment [20].
